This test relates to VDR:RXRa (NR concentration 270 nM, RXRa partner concentration 90 nM). Put plainly: PBM binding z-score (relative to random genomic background probes); higher = stronger binding; sequences stand for … in GC…GCGATTGACAGCGTAGAATGAAGG
The procedure: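 Protein-binding microarray (Agilent 4x180K custom design, double-stranded 60-nt probes: 5' GC cap, 34-nt variable region, 24-nt constant primer region; full probe sequence given). Purified or IVT nuclear receptor:RXRα heterodimers (3:1 NR:RXRα, mostly 270:90 nM) or homodimers were incubated for 1 h in PBS with 2% milk and no ligand, then detected with Alexa488 antibodies. Fluorescence from o1-orientation probes (~5 replicates averaged) was converted to z-scores against 500 random hg19 background probes. Variable regions are seed direct-repeat (DR0–DR5) sites, all their single-nucleotide variants and half-site ablations.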
As to CGTGCTAGGTCATGGTCAGCTAATCTACAGTATG, the PBM binding z-score was determined as 1.7.

CCTAGCACGCCAATCTGGGTCACTCAAGGCTTGA displayed a PBM binding z-score of 0.379.

Take GCATATAGGTAATACGAGGTGAAAGTCCGATTGT: the PBM binding z-score worked out at 0.598.

As to TCAGACAGGTGAAGATAACTCAGGTACGCAGTCG, the PBM binding z-score is 0.709.

In the case of TCATATAGGTAAACAGGTGAAAGTCCGTAAGTTA, the PBM binding z-score came to 1.27.

The sequence GCTATTAGTTGAAAGGGCAACTGAATGATTCTCG had a PBM binding z-score of 0.488.

For the sequence ACTAGTTGGTCAGCGGAGGTCACACACAATTCGG, the PBM binding z-score was 3.98.

For CGAACTAGGTCATTGACAGAACAGTGAATAGTAA, the PBM binding z-score was determined as 1.97.

AGTCAAAGTTCACTAGGTAACGTAGGATTCAGCT: the PBM binding z-score is 3.71.

Sequence TCATATAGGTATTACAGGTGAAAGTCGGCATCTA yielded a PBM binding z-score of 1.34.

Turning to CGAACTAGGTCATTGACAGGACTGTGAATAGTAA, the PBM binding z-score stood at 1.65.

Take CGTCAAAGTTCAACTAAGCTAACGTAAAGCACGC: the PBM binding z-score stood at 4.35.

Sequence TCTGCTAGGACAACGATGGTCAGCTAATCTGCTA had a PBM binding z-score of -0.784.

In the case of CGAACGAGGGCATGTGTTGATAGCAAATGCCGAT, the PBM binding z-score was 0.931.

Sequence CCTAGTTGGTCAAGGACACACACGCTATAGGTAC displayed a PBM binding z-score of 0.744.

Regarding TCTTGTAGATCAGCCGGTTAAGAAAGCTGGCCAA, the PBM binding z-score was -0.00365.

Turning to GCTCGCAGGACAAGGTCAGAGCTTTGTCCGTAGA, the PBM binding z-score amounted to 0.842.

The sequence CCGACTGGGGCATAAGGTTACCGTAAGCCAGCCC gave a PBM binding z-score of 0.108.

GCTAGTTGCTCAGTAAAAGGTCACACACCGGTCG showed a PBM binding z-score of 3.73.

Regarding CAAACTAGGTCAAGGTCAAAGTCGGTTTGTGCCA, the PBM binding z-score was 5.23.

The sequence CCTAGTTGGTCAAGTTCACACACGCTATAGGTAC yielded a PBM binding z-score of 3.96.

GCTCGGAGTACAAGGTCAGAGCTTTGTCCGTAGA: the PBM binding z-score was determined as 1.48.

Sequence CCTGCTAGGTCAATGGCCAGCTAAAGCAGCTCGC yielded a PBM binding z-score of 0.561.

Regarding CCTATTAGTTGACCATAAGGGCAATCGAAGCTCG, the PBM binding z-score worked out at 0.713.

As for TCTAGTTGGTCACGGAGGTCACACTCGACGGGTA, the PBM binding z-score is 5.86.

In the case of ATCTCTAGGTAACAATTTCAGTGAAAGAGAGGAC, the PBM binding z-score was 0.483.

The sequence ACTAGCAGGCAAAGTTTGGGTCACTCAAACAAAG showed a PBM binding z-score of 0.478.

As for TCGGACAGGTGAAGGTAACTCAGGTACGCAGTCG, the PBM binding z-score stood at 0.531.

The sequence CGAACTAGGTCATCCAGGACAGTGCATACATTGA came in with a PBM binding z-score of 4.69.

Take ATCTCTAGGTAAAAGTTCGGTGAATCCCGAGGAT: the PBM binding z-score stood at 0.449.

For TTTAGTTGGTCACGGAGGTCACACACGACGGGTA, the PBM binding z-score turned out to be 6.05.

Consider CGGCAAAGTTCAACTAAGGTAACGTAAAGCACGC, for which the PBM binding z-score is 4.67.

In turn, AATACAGGGTCATCGTAGGCGAGAGTACGCACAG came in with a PBM binding z-score of 5.01.

ATCTCAAGGTAACCAAGTTCAGTGAATGCCGAAC had a PBM binding z-score of 5.03.

In turn, CCTAGCAGGGCAATCTGGGTCACTCAAGGCTTGA came in with a PBM binding z-score of 1.08.

For ATCTCTAGGTAACAAGTTCAGTGACAGAGAGGAC, the PBM binding z-score came to 1.97.

Sequence GCACACAGGTGAAACGCAGGTAACTCAGGGTGGC displayed a PBM binding z-score of -0.336.

CATACAGGGTCAGCTAGGCCAGGGTAGGGACGGC: the PBM binding z-score worked out at 3.64.

On to TCATATAGGTAAAAGGTGAACGTCGGTGTGGTAA, for which the PBM binding z-score amounted to 1.79.

Turning to TCATATAGGTAAATGCTAGGTGAAAGCCCGATCT, the PBM binding z-score came to 0.543.

(Values after the supplement of paper PMC6555819.)
